Screens from PubChem.
The list is not random: actives were taken first. Their share in the collection is about 3.6%.
Anthrax LF prot: anthrax lethal factor protease inhibition. P15917. multiplex microsphere protease cleavage assay, LF. inhibition, % at 10 µM. 360,000 compounds, 0.12% hits. AID 588501; note: plate controls were buffer without enzyme for full effect and enzyme alone for no effect
Autofluor counter: compound fluorescence in toxin protease inhibitor counterscreen; fluorescence intensity (test concentration not listed); AID 624483; compound autofluorescence counterscreen, microsphere flow cytometry; active compounds read high; 360,000 compounds, 3.1% hits; in the data active = fluorescence intensity above about 16000; inconclusive = no clear call, values can overlap the other calls
BoNT-A LC inh2: BoNT A light chain protease inhibition | 360,000 compounds, 0.17% hits | AID 588499 | multiplex microsphere protease substrate cleavage, flow cytometry | inhibition, % at 10 µM; note: plate controls were buffer without enzyme for full effect and enzyme alone for no effect
BoNT-F LC inh: BoNT F light chain protease inhibition. Multiplex microsphere protease cleavage assay, flow cytometry. inhibition, % at 10 µM. 360,000 compounds, 0.22% hits; in the data active = inhibition above about 35%, passing the limit was not always enough; inconclusive = no clear call, values can overlap the other calls; note: plate controls were buffer without enzyme for full effect and enzyme alone for no effect
MazEF act: activators of E. coli MazEF toxin-antitoxin RNase | P0AE70 | 350,000 compounds, 0.32% hits | AID 504720 | FAM/BHQ RNA-DNA oligo cleavage fluorescence, 5 h | activation, % at 20 µM; in the data active = activation above about 50%
Target sequence (P0AE70 whole entry, looked up): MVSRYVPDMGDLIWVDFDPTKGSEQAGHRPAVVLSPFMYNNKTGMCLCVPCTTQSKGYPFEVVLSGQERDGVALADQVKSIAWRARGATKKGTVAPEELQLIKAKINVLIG
Starred values were filed as active, the others as inactive; ? = inconclusive; · = not tested or not shown. Cut-off read from the data, not from the text of the source, unless noted: active = inhibition above about 30%; inconclusive = no clear call, values can overlap the other calls; inactive = below that.

SMILES	Anthrax LF prot	Autofluor counter	BoNT-A LC inh2	BoNT-F LC inh	MazEF act
COc1ccc(-n2nc(C(=O)NCC(=O)N3CCN(c4ccccn4)CC3)c3ccccc3c2=O)cc1	-2	22175*	?	0	6
CC(C)(C)c1nc2ccccc2c2nnc(SCC(=O)NCc3ccco3)n12	-1	16855*	-1	-1	0
O=C(COc1coc(CN2CCc3ccccc3C2)cc1=O)Nc1ccc(F)cc1F	-3	5436	-2	-5	211*
CCCc1cc(=O)n2[nH]c(C)nc2n1	-2	24470*	-2	-3	-4
Fc1ccccc1OCCSc1nnnn1-c1ccccc1	-2	20510*	-2	-2	0
O=C(Nc1c[nH]c(=O)[nH]c1=O)c1ccc2c(c1)C(=O)N(c1cccc([N+](=O)[O-])c1)C2=O	-4	5147	0	4	7
CCC(C(=O)OC)n1cnc2c(nnn2-c2ccc(F)cc2)c1=O (centres undefined)	-8	4799	0	-2	9
CCN(CC)C(=O)Cn1nc(-c2ccc(Cl)cc2)c2ccccc2c1=O	3	4683	1	?	2
Cc1cc(N2CCN(c3ccccc3)CC2)nc(-c2ccccc2)n1	-8	3486	-1	-9	-19
CCOC(=O)c1cc2c(C)n(-c3ccc(C)cc3)c(C)c2ccc1=O	-2	22981*	1	-2	5
COc1cc(-c2nnc(-c3ccccc3)o2)cc(OC)c1OC	-2	3248	0	-11	4
CCOC(=O)/C=c1\s/c(=C\c2ccc3cc(OC)ccc3c2)c(=O)n1CC(=O)NCC1CCCO1 (centres undefined)	5	2662	2	8	170*
COCCn1c(COc2ccccc2)nnc1SCC(N)=O	-5	21005*	?	-3	0
CCc1ccccc1NC(=O)CC1S/C(=N\c2nccs2)N(CC)C1=O (centres undefined)	-1	17187*	-2	0	-2
CCCC1(c2ccccc2)NC(=O)N(CC(=O)c2[nH]c(C)c(C(=O)OCC)c2C)C1=O (centres undefined)	-1	2244	0	2	5
COc1ccc(NC(=O)CSc2nnc(-c3ccccn3)n2N)cc1	-24	9304	34*	35*	-3
O=C(CSc1nnc(CNc2ccc(F)cc2)o1)N1c2ccccc2Sc2ccccc21	-3	20080*	2	0	-12
COc1ccc(-c2nnc3sc(-c4cccs4)nn23)cc1OC	0	3341	0	-4	20
CCn1[nH]c(=O)c(=Nc2c(C)n(C)n(-c3ccccc3)c2=O)cc1-c1ccc(Cl)cc1	0	22167*	2	2	-2
COc1ccc(C2=NOC(C(=O)NC3CCCCC3)C2)cc1OC (centres undefined)	-2	23218*	0	3	-3
O=C(/C=C/c1ccc(S(=O)(=O)N2CCOCC2)cc1)NCc1ccccc1Cl	-1	2621	0	-8	-1
O=C(CN1C(=O)c2ccc([N+](=O)[O-])cc2C1=O)Nc1cc(S(=O)(=O)N2CCOCC2)ccc1Cl	-4	?	-1	-5	2
CC(C)(C)C1CCC(CN2CCC(CN3C(=O)C(=O)NC[C@@H]3Cc3ccccc3)CC2)CC1 (some centres undefined)	0	5044	0	0	11
O=C1C(Cl)=C(NCCc2ccccc2)C(=O)N1CCc1ccccc1	-3	4587	1	-8	70*
N#CC1(NC(=O)CSc2nnc3n2CCCCC3)CCCCC1	-2	5239	1	-17	6
SMILES	Anthrax LF prot	Autofluor counter	BoNT-A LC inh2	BoNT-F LC inh	MazEF act
CCc1ccccc1NC(=O)c1cccc(N2C(=O)C3C4CCC(C4)C3C2=O)c1 (centres undefined)	-4	23495*	?	-2	4
Cc1onc(-c2c(F)cccc2Cl)c1C(=O)NCCCN1CCOCC1	2	20261*	?	1	-5
O=C(Nc1ccc2c(c1)OCCO2)c1ccccc1	-6	2859	-1	-13	10
CCNC(=S)NNC(=O)c1ccc(OC(F)F)cc1	-2	23106*	0	2	2
CCOC(=O)c1ccc2c(c1)nc(COc1ccc(OC)cc1)n2CC	-1	16133*	2	1	2
CCCNC(=O)Cn1nc(-c2ccccc2OC)ccc1=O	-3	3532	0	-3	-8
CCn1c(=O)n(CC)c2cc(S(=O)(=O)N3CCCCC3)c(C)cc21	-6	10905	0	-4	5
COc1ccc2nc(Nc3nc(CSc4nnnn4-c4ccccc4)cc(=O)[nH]3)nc(C)c2c1	-2	10731	-1	3	-197
O=C(CSc1ncnc2c1cnn2-c1ccccc1)NC1CCS(=O)(=O)C1 (centres undefined)	-6	4069	0	-1	0
Nc1c(-c2cccs2)cnn1-c1nc(-c2ccc(Cl)cc2Cl)cs1	-3	23441*	?	-4	-17
COCCNC(=O)c1c(NC(=O)c2ccc(Br)o2)n(Cc2ccccc2)c2nc3ccccc3nc12	11	3089	35*	0	-14
CC(C)(C)c1ccc(Cn2ccc(-c3ccc4c(c3)OCO4)n2)cc1	-4	19826*	1	-1	-14
COc1ccc2nc(C)cc(SCC(=O)N/N=C/c3ccc(O)c(O)c3)c2c1	-3	4307	0	-7	10
COc1ccc(C2CC(=O)N3CN(Cc4ccco4)CSC3=C2C#N)cc1 (centres undefined)	1	20177*	?	2	-13
CCOC(=O)N1CCN(C(=O)CSCC(=O)Nc2nc(-c3ccc(Cl)s3)cs2)CC1	0	22328*	1	-1	3
Brc1ccc(Cn2c(-c3cncs3)nc3ccccc32)cc1	5	10760	-1	-9	1
c1ccc(CN2C3=NCCN3c3ccccc32)cc1	1	2571	0	-7	6
O=C(c1ccc(Cl)cc1)C1CCN(C(=O)N2CCOCC2)CC1	0	19889*	-1	-2	0
O=C(COC(=O)C1=NN(c2ccccc2)C(=O)CC1)Nc1nc(-c2ccc(F)cc2)cs1	6	3772	0	3	-7
Cc1nc(NC(=O)/C=C/c2ccc(Cl)cc2Cl)sc1C(=O)N(C)C	-1	2415	0	-4	79*
CC(=O)C12CCCCC1CC1C3CC(C)C4(O)CC(=O)CCC4(C)C3CCC12C (centres undefined)	10	3351	1	35*	2
O=C(c1ccc2c(=O)n(Cc3ccc(Cl)cc3)c(=S)[nH]c2c1)N1CCCC1	1	4933	-4	-6	1
COCCNc1nc(NCc2cc(-c3ccc(OC)cc3)no2)c2sccc2n1	-7	3940	0	-6	·
COC(CNC(=O)c1ccc2c(c1)ncn2-c1ccc(F)cc1F)OC	-3	2166	0	-2	0
O=c1c2ccccc2[nH]c(=S)n1Cc1ccc2c(c1)OCO2	3	4052	-1	0	-9
O=c1cc(N2CCN(c3ccccc3)CC2)[nH]c(=O)n1Cc1ccc(F)cc1	-17	5253	0	-12	-7
Oc1ccccc1C(=S)N1CCCCC1	-6	2874	0	-9	8
CC(=O)Cc1nsc(NC(=O)c2cc(-c3ccc(Cl)c(Cl)c3)oc2C)n1	-3	23305*	-3	-4	-29
O=C(O)c1cccc(NS(=O)(=O)c2cccc3nsnc23)c1	-11	19434*	7	10	1
